This is an account of results in PubChem BioAssay (NCI).

Holding throughout (assay): NCI-60 one-dose screen, 48 h (100 = growth as untreated, 0 = no growth, -100 = all killed)
What all share (conditions): 10 µM unless noted

The subject of test [1] is SK-MEL-2 melanoma.
Test [2] relates to EKVX NSCLC.
For test [3], the system named is SN12C renal.
The subject of test [4] is UO-31 renal.
For test [5], the system named is TK-10 renal.
Test [6] relates to ACHN renal.
For test [7], the system named is CCRF-CEM leukemia.
The subject of test [8] is MOLT-4 leukemia.
Test [9] deals with SR leukemia.
Test [10] has as its system RPMI-8226 leukemia.
Test [11] concerns OVCAR-8 ovarian.
For test [12], the system named is OVCAR-5 ovarian.
Test [13] relates to OVCAR-4 ovarian.
Test [14] relates to SK-OV-3 ovarian.
The test system of test [15] is IGROV1 ovarian.
For test [16], the system named is OVCAR-3 ovarian.
The test system of test [17] is HS 578T breast.
Test [18] concerns NCI/ADR-RES ovarian.
In test [19] the test system is A498 renal.
The test system of test [20] is CAKI-1 renal.

About 83,000 compounds went through this panel and 20% of them were active in at least one assay; those are over-represented in the sample as a whole.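 A percent growth of 40 corresponds to 60% growth inhibition; 0 means no net growth; -100 means all cells died. Active threshold: below 10.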 A number with no mark means an inactive call. Active and inactive are the calls of the source.

For `Cc1cc(N2CCOCC2)nc(N[C@@H]2CCC[C@H](Nc3ccnc4cc(Cl)ccc34)C2)n1`, the growth in test [1] was -71.5% (active); in test [2] it was 49.9%; in [3], 22.7%; in test [4], -84.5% (active); in [5] it was -68.7% (active); in test [6] it was -61.7% (active). Also, the growth in [7] was -10.4% (active); in test [8], 2.9% (active); in [9] it was -36.9% (active); in test [10], -45.6% (active); in [11], 5.36% (active); in [12], 49.4%. In addition, the growth in test [13] was 35.5%; in test [14] it was 64.4%; in test [15], 26.4%; in test [16], 22.6%; in test [17], -11.1% (active); in [18] it was 18.2%.
In the case of `CCN1CCN(c2nc(NCCNc3ccnc4cc(Cl)ccc34)c3ccccc3n2)CC1`, the growth in test [1] is -71.4% (active); in test [2] it was 53.3%; in test [3] it was -5.71% (active); in [4], -75.2% (active); in test [5] it was -19.4% (active); in test [6], -25.7% (active). Moreover, the growth in test [7] was -12.8% (active); in test [8], 6.3% (active); in [9], -25.5% (active); in test [10], -25.4% (active); in test [11], 2.98% (active); in [12], 53.7%. Further, the growth was 33.7% in test [13]; 51.8% in [14]; 28.6% in [15]; 8.7% (active) in test [16]; 49.8% in test [17]; 70.3% in test [18].
Regarding `Cc1cc(N2CCCCC2)nc(NC2CCCC(Nc3ccnc4cc(Cl)ccc34)C2)n1` (configuration not stated), the growth in test [1] is -77% (active); in test [2], 7.48% (active); in test [3] it was -74.9% (active); in test [4], -99% (active); in [5], -61.8% (active); in [6] it was -86.2% (active). Further, the growth in test [19] is -29% (active); in test [7], -17.8% (active); in [8] it was -28.2% (active); in test [9], -53.5% (active); in [10], -52.4% (active); in test [11] it was -82.9% (active). The growth is 11.2% in test [12]; -38.8% (active) in test [13]; -71.7% (active) in test [14]; -33% (active) in test [15]; -48.6% (active) in test [17]; -41.8% (active) in test [18].
Consider `NC(=O)c1cc(Cl)ccc1NC(=O)/C=C/c1ccccc1`, for which the growth in [1] is 57.7%; in test [2], 41%; in [3] it was 49%; in test [4], 41.3%; in test [5] it was 45.1%; in test [20], 56.5%. Besides, the growth is 54.1% in [19]; 3.8% (active) in [7]; 28.4% in [8]; -34.1% (active) in test [9]; 12.8% in [10]; 51.2% in [11]. Further, the growth in test [12] was 54.6%; in [13], 40.7%; in test [14], 3.73% (active); in test [15] it was 88.6%; in test [16], -30.3% (active); in [17], 7.85% (active). Moreover, in test [18], the growth is 10.8%.
Regarding `CN1CCN=C1c1ccc(NC(=O)c2ccc(C(=O)Nc3ccc(C4=NCCN4C)cc3)cc2)cc1`, the growth in test [1] is 121%; in [2], 89.1%; in [3], 98.1%; in [4], 82.3%; in test [5] it was 90.4%; in test [6], 99.3%. The growth in test [19] was 117%; in test [7], 110%; in test [8] it was 100%; in test [9] it was 89.4%; in [11] it was 85.7%; in [12] it was 87.5%. Besides, the growth in test [13] was 98.3%; in test [14] it was 96.5%; in [15], 90.1%; in test [16] it was 109%; in [17], 80.3%; in test [18] it was 100%.
For the molecule `CC(=O)OCCC/C(=C/c1cc2ccccc2c2ccccc12)[N+](=O)[O-]`, the growth in test [1] is -80.8% (active); in [2] it was -31.7% (active); in test [3], -88.9% (active); in test [4], -97% (active); in test [5] it was -72.2% (active); in test [6], -91.7% (active). The growth in [7] is -36.1% (active); in [8], -28.7% (active); in test [9], -45.8% (active); in test [11], -100% (active); in test [12], -95.1% (active); in test [13], 0.455% (active). Moreover, the growth was 44.7% in test [14], -99.1% (active) in test [16], -46.2% (active) in test [17] and -29.4% (active) in test [18].
Regarding `CN(C)C(=S)N=Nc1c(O)[nH]c2ccccc12`, the growth in [1] was -12.6% (active); in test [2], 14.8%; in test [3], 25.1%; in test [4], -19.1% (active); in [5] it was 28.9%; in test [6], 16.9%. Besides, the growth in test [19] was 1.31% (active); in test [7], -11.6% (active); in test [8], -12.4% (active); in [9], -17.8% (active); in test [11] it was -24.1% (active); in test [12] it was 35.3%. Besides, the growth was 14.9% in test [13]; 18.8% in test [14]; -58.9% (active) in [15]; 3.86% (active) in [16]; 13.4% in test [17]; -11.6% (active) in test [18].
On to `O=C(CN1CCCCC1)Nc1ccc2oc(=O)ccc2c1`, for which the growth in [1] is 96.8%; in [2], 101%; in test [3] it was 101%; in [4] it was 79.1%; in test [5] it was 108%; in [6], 111%. The growth in test [7] is 86%; in test [8], 83.1%; in [9], 84.4%; in [10] it was 90.7%; in test [11] it was 97.8%; in test [12], 122%. In addition, the growth is 120% in test [13]; 109% in [14]; 102% in test [15]; 111% in test [16]; 97% in test [17]; 107% in test [18].
For the molecule `O=c1ccccc(-c2ccc(-c3ccco3)cc2)c1O`, the growth is 19.9% in [1]; 11.8% in [2]; 11.3% in [3]; -12.2% (active) in [4]; 33.5% in [5]; 9.23% (active) in test [6]. In addition, the growth in test [19] is 39%; in test [7], 5.03% (active); in [8] it was 7.73% (active); in test [10], 8.75% (active); in [11], 12.7%; in test [12], 54.9%. Besides, the growth was 23.7% in test [13]; 18.2% in [14]; 12.9% in test [15]; 28.8% in test [16]; 59.3% in test [17]; 12% in test [18].
`CCc1nc(N)nc(N)c1C#CC(C)c1cc(-c2ccnc(C)c2)c2oc(C)nc2c1` (configuration not stated): the growth in test [1] was 30.1%; in [2], 19.2%; in [3] it was 6.91% (active); in [4], 9.81% (active); in [5] it was 25.2%; in test [6] it was 9.82% (active). Besides, the growth is 0.474% (active) in test [7]; 1.69% (active) in test [8]; 3.38% (active) in test [9]; 2.39% (active) in [10]; 18.6% in test [11]; 36.8% in test [12]. The growth in test [13] was 51%; in test [14], 16.8%; in test [15] it was 2.77% (active); in [16], 17%; in test [17] it was 26.4%; in test [18], 11.5%.
Take `O=C(Cc1ccc(/C=C/C(=O)c2ncc[nH]2)cc1)Nc1ccccc1`: the growth in test [1] is 82.8%; in test [2], 64.6%; in test [3] it was 21.8%; in test [4], 31.3%; in [5], 49.1%; in [6], 76%. The growth in [19] is 83.5%; in [7], 3.9% (active); in test [8], 29.1%; in [9], 1.14% (active); in [10], -0.0972% (active); in test [11] it was 22.1%. Further, the growth is 78.5% in [12]; 68.2% in test [13]; 75.9% in test [14]; 63.5% in test [15]; 17.7% in [16]; 80.7% in [17]. In test [18], the growth is 31.1%.
Consider `Cc1[nH]c(-c2ccc3cc[nH]c3c2)c2c1C(=O)CCCC2`, for which the growth in test [1] is 71%; in [2], 47.8%; in [3], 50.8%; in test [4], 22.2%; in [5], 32.7%; in test [20] it was 11.9%. The growth in test [19] was 44.4%; in test [7] it was 64.7%; in test [8], 68.6%; in test [9] it was 50.9%; in test [10], 21.9%; in [11], 46.4%. In addition, the growth in test [12] was 78.2%; in test [13], 48.5%; in test [14], 25.5%; in [15], 36.9%; in [16], 51%; in test [17], 21.9%. In test [18], the growth was 40.7%.
